Test results published in PubChem BioAssay (NCATS).
Records with an inconclusive call do not appear. Where a call stands in place of a potency, no number is given. Calls of active or inactive are those of the source. Unless noted, the call rests on the fitted dose curve. Numbered stars: 1 amine (or outer) side, 2 acyl side, 3 side chain; on linkers, the order of the positions; unused ones are H or OH. Bridge positions count the residues as written; N and C are the ends. Square brackets hold non-standard residues; d marks the D form. Peptide text beside a SMILES is read from it. I, II: the chains in the order shown. Actinocin(9to1) = Cc1c2oc3c(C)ccc(C(=O)[*:1])c3nc-2c(C(=O)[*:2])c(N)c1=O; NMeV = CN[CH](C(=O)O)C(C)C; Sar = CNCC(=O)O

Key:
[1] = biological target: Alpha-galactosidase (Coffea arabica) (UniProt Q42656); assay: Counterscreen for Glucocerebrosidase Inhibitors: qHTS Assay for Coffee Bean alpha-Galactosidase at pH 4.5 (AID 957; active means well fitted curve in the direction sought with a large enough effect; an effect the other way counts as inactive or inconclusive)
Method in brief: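 AC50 values derive from Hill-equation modeling of concentration-response data, normalized to no-enzyme and full-activity controls. The pH 4.5 citrate assay used 2 nM coffee bean enzyme and 80 uM fluorogenic substrate for 20 min.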

[2] = biological target: Alpha-galactosidase (Coffea arabica) (UniProt Q42656); assay: Counterscreen for Glucocerebrosidase Inhibitors: qHTS Assay for Coffee Bean alpha-Galactosidase at pH 5.9 (AID 998; active means well fitted curve in the direction sought with a large enough effect; an effect the other way counts as inactive or inconclusive)
Method in brief: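 Green coffee bean enzyme (2 nM) with 4-methylumbelliferyl alpha-D-galactopyranoside (80 uM) in 50 mM citric acid, 0.005% Tween-20, pH 5.9, 20 min at room temperature; compounds 0.7 nM–77 uM. Stopped at pH 10, fluorescence Ex365/Em440; Hill-fit AC50.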

[3] = Validation screen for inhibitors of Lassa infection (AID 463096)
[4] = Inducers of the Endoplasmic Reticulum Stress Response (ERSR) in human glioma: Validation (AID 504836; active means well fitted curve in the direction sought with a large enough effect; an effect the other way counts as inactive or inconclusive)
Method in brief: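 Stably transfected U87-MG glioma cells carrying a GRP78-based luciferase sensor; 16 h compound incubation. Luminescence end-point read 10 min after Bright-Glo addition at room temperature.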

[5] = qHTS for Inhibitors of the Functional Ribonucleoprotein Complex (vRNP) of Lassa (LASV) Arenavirus: LASV Primary Screen - GLuc reporter signal (AID 1347082; calls by dose curve; tested in HEK293 reporter line; further: nearly all actives have a fitted effect of over 60% in size; further: potency means the concentration at half of the fitted maximal effect)
[6] = qHTS for Inhibitors of the Functional Ribonucleoprotein Complex (vRNP) of Lassa (LASV) Arenavirus: Viability assay - alamar blue signal for LASV Primary Screen (AID 1347083; calls by dose curve; tested in HEK293 reporter line; further: nearly all actives have a fitted effect of over 80% in size; further: potency means the concentration at half of the fitted maximal effect)
[7] = qHTS for Inhibitors of the Functional Ribonucleoprotein Complex (vRNP) of Lymphocytic Choriomeningitis Arenaviruses (LCMV): Viability assay - alamar blue signal for LCMV Primary Screen (AID 1347085; calls by dose curve; tested in HEK293 reporter line; further: nearly all actives have a fitted effect of over 80% in size; further: potency means the concentration at half of the fitted maximal effect)
[8] = biological target: Nucleoprotein (Lymphocytic choriomeningitis virus (strain Armstrong)) (UniProt P09992); assay: qHTS for Inhibitors of the Functional Ribonucleoprotein Complex (vRNP) of Lymphocytic Choriomeningitis Arenaviruses (LCMV): LCMV Primary Screen - GLuc reporter signal (AID 1347086); further: nearly all actives have a fitted effect of over 70% in size; further: potency means the concentration at half of the fitted maximal effect
[9] = Cytotoxicity counterscreen for inhibitors of SARS-CoV-2 cell entry (AID 1645845); further: nearly all actives have a fitted effect of over 50% in size
Method in brief: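 HEK293-ACE2 cells (Expi293F stably expressing human ACE2) seeded overnight, then compound for 1 h plus 48 h at 37C. Viability as ATP content by luminescence; normalized to wells with cells and media-only wells.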

[10] = Primary qHTS to identify inhibitors of SARS-CoV-2 cell entry (AID 1645846); conditions: activity change, negative = inhibition: at 57.1 µM (top of the series) unless noted; further: nearly all actives have a fitted effect of over 45% in size; further: potency means the concentration at half of the fitted maximal effect
Method in brief: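 Data are normalized to wells receiving SARS-CoV-2-S pseudoparticles and those given bald particles. Entry signal was luciferase luminescence in stable hACE2 Expi293F cells, 48 hr post-infection, after 1 hr compound pretreatment.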

[11] = qHTS profiling of the MIPE4 collection as inhibitors of Plasmodium falciparum (DD2) proliferation (AID 743345; call rule not given here); conditions: P. falciparum Dd2 in erythrocytes, SYBR Green DNA, 72 h; at 28.5 µM (top of the series) unless noted
Method in brief: (§1)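 Erythrocytes infected with P. falciparum (0.3% parasitemia, 2.5% hematocrit) incubated with compounds 72 h at 37 C, 5% CO2. Lysis with saponin/Triton buffer containing SYBR Green I, overnight at room temperature in the dark; DNA fluorescence (485/535 nm) normalised to 0.29 uM artemisinin and DMSO.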

[12] = qHTS profiling of the MIPE4 collection as inhibitors of Plasmodium falciparum (3D7) proliferation (AID 743344; call rule not given here); conditions: P. falciparum 3D7 in erythrocytes, SYBR Green DNA fluorescence, 72 h; at 28.5 µM (top of the series) unless noted
Method in brief: as §1

[13] = biological target: Nuclear receptor subfamily 1 group I member 3 (Homo sapiens) (UniProt Q14994); assay: Primary qHTS for antagonist of constitutive androstane receptor (CAR) against the NCATS DSHEA and TCM libraries (AID 1794836; active means well fitted curve in the direction sought with a large enough effect; an effect the other way counts as inactive or inconclusive;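 further: HepG2 cells stably expressing hCAR with CYP2B6 luciferase reporter stimulated by CITCO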)
Method in brief: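 HepG2-CYP2B6-hCAR cells, attached 5 h, given compounds plus CITCO agonist […], incubated 24 h at 37 C. Luciferase luminescence read, multiplexed with CellTiter-Fluor viability (Ex/Em 405/540 nm).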

Sequence of Alpha-galactosidase (Coffea arabica) (Q42656 whole entry, looked up): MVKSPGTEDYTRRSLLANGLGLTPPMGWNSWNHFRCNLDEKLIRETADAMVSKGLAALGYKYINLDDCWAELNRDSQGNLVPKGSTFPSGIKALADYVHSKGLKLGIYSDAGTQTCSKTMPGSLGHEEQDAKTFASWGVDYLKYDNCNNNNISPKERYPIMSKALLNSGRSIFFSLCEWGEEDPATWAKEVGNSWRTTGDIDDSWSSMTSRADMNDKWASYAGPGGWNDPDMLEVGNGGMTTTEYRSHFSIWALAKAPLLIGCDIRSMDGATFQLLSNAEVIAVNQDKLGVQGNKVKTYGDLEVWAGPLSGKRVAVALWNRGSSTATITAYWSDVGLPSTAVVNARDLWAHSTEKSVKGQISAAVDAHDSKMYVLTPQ
Sequence of Nuclear receptor subfamily 1 group I member 3 (Homo sapiens) (Q14994 whole entry, looked up): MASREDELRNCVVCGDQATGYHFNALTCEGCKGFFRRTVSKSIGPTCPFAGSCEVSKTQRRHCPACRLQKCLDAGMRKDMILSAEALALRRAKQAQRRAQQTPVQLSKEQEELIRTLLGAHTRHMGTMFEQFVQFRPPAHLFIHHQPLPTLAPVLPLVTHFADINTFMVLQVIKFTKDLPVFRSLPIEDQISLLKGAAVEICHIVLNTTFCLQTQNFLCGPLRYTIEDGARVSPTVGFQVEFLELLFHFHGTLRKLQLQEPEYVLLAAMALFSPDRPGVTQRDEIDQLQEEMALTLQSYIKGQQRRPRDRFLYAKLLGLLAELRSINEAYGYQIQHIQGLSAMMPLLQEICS
Sequence of Nucleoprotein (Lymphocytic choriomeningitis virus (strain Armstrong)) (P09992 whole entry, looked up): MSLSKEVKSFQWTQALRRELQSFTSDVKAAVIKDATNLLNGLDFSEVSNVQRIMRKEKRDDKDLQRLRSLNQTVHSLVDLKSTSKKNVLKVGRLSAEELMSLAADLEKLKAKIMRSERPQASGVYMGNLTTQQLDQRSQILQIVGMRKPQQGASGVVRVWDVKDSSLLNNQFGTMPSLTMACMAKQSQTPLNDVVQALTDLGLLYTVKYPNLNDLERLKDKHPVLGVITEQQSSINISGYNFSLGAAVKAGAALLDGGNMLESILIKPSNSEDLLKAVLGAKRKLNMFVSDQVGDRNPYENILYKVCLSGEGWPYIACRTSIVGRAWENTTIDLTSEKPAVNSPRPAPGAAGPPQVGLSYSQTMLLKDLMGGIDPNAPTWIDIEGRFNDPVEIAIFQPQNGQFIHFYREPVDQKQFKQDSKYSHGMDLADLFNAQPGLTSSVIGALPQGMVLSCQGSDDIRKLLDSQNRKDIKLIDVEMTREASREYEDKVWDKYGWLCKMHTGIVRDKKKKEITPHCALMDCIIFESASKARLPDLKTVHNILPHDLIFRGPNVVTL

SMILES: O=C1Nc2ccc(I)cc2/C1=C/c1cc(Br)c(O)c(Br)c1
- outcome [1]: inactive
- outcome [2]: inactive
- Potency [3]: inactive
- outcome [4]: inactive
- Potency [5]: inactive
- Potency [6]: inactive
- Potency [7]: inactive
- Potency [8]: inactive
- Potency [9]: inactive
- activity change, negative = inhibition [10]: -7.81%

SMILES: NCCCCNCCCN
- outcome [1]: inactive
- outcome [2]: inactive
- Potency [3]: inactive
- outcome [4]: inactive
- Potency [5]: inactive
- Potency [6]: inactive
- Potency [7]: inactive
- Potency [8]: inactive
- Potency [9]: inactive

SMILES: O=S(=O)(O)CCSSCCS(=O)(=O)O
- Potency [5]: inactive
- Potency [6]: inactive
- Potency [7]: inactive
- Potency [8]: inactive
- Potency [9]: inactive
- Potency [10]: inactive

SMILES: O=c1c(O)c(-c2cc(O)c(O)c(O)c2)oc2cc(O)cc(O)c12
- outcome [1]: inactive
- outcome [2]: inactive
- outcome [4]: inactive
- Potency [5]: inactive
- Potency [6]: inactive
- Potency [7]: inactive
- Potency [8]: inactive
- Potency [9]: inactive
- Potency [10]: inactive

SMILES: O=C1c2ccccc2-[n+]2ccc3c([nH]c4ccccc43)c21
- Potency [5]: 4850 nM (active)
- Potency [6]: 4320 nM (active)
- Potency [7]: 6110 nM (active)
- Potency [8]: 3060 nM (active)
- Potency [10]: 1260 nM (active)

SMILES: O=C(Nc1cccc(Nc2ncc(Br)c(NCCc3cnc[nH]3)n2)c1)N1CCCC1
- Potency [5]: inactive
- Potency [6]: 21700 nM (active)
- Potency [7]: 27300 nM (active)
- Potency [8]: inactive
- activity change, negative = inhibition [10]: -97.2%

SMILES: Cc1cnc(CNC(=O)c2c(=O)c3ccc(N4CCCN(C)CC4)nc3n3c2sc2ccccc23)cn1
- Potency [5]: inactive
- Potency [6]: 15000 nM (active)
- Potency [7]: 8410 nM (active)
- Potency [8]: inactive
- activity change, negative = cytotoxicity [9]: -25.6% [at 11.3 µM] (inactive)

SMILES: COc1ccc(CCC(=O)Nc2nc3ccc(Cl)cc3s2)cc1OC
- parasite growth remaining, % of DMSO control (lower = more inhibition) [11]: 66.5%
- Potency [5]: inactive
- Potency [6]: inactive
- Potency [7]: inactive
- Potency [8]: inactive
- Potency [9]: inactive
- Potency [10]: inactive

SMILES: COC1CCC(N(C(=O)C2CCC(C)CC2)c2cc(C3=CCCCC3)sc2C(=O)O)CC1 (stereo not given)
- parasite growth, % of DMSO control [12]: 31.6%
- parasite growth remaining, % of DMSO control (lower = more inhibition) [11]: 61.5%
- Potency [5]: inactive
- Potency [6]: inactive
- Potency [7]: inactive
- Potency [8]: inactive
- Potency [9]: inactive
- activity change, negative = inhibition [10]: 1.37%

SMILES: Cc1c2oc3c(C)ccc(C(=O)NC4C(=O)NC(C(C)C)C(=O)N5CCCC5C(=O)N(C)CC(=O)N(C)C(C(C)C)C(=O)OC4C)c3nc-2c(C(=O)NC2C(=O)NC(C(C)C)C(=O)N3CCCC3C(=O)N(C)CC(=O)N(C)C(C(C)C)C(=O)OC2C)c(N)c1=O (stereo not given) (I: TVP[Sar][NMeV] / II: TVP[Sar][NMeV]; ester I:1-I:C, II:1-II:C; linker I:N-II:N via Actinocin(9to1); configuration not given here)
- Potency [5]: inactive
- Potency [6]: inactive
- Potency [7]: inactive
- Potency [8]: inactive
- activity change, negative = inhibition [10]: -91.5% [at 27.1 µM]

SMILES: Nc1cccc(-c2cc3c(Oc4cccc(O)c4)ncnc3[nH]2)c1
- Potency [5]: inactive
- Potency [6]: 34300 nM (active)
- Potency [7]: 30600 nM (active)
- Potency [8]: inactive
- Potency [9]: inactive
- activity change, negative = inhibition [10]: -8.51%

SMILES: CC1(C)CC(=O)c2c(C(F)(F)F)nn(-c3ccc(C(N)=O)c(NC4CCC(O)CC4)c3)c2C1 (stereo not given)
- Potency [5]: 1090 nM (active)
- Potency [6]: 611 nM (active)
- Potency [7]: 769 nM (active)
- Potency [8]: 273 nM (active)
- activity change, negative = inhibition [10]: -89.6%

SMILES: CC(C)Nc1cc(C(F)(F)F)cc2nc(NC(=O)c3cccnc3)nn12
- Potency [5]: inactive
- Potency [6]: inactive
- Potency [7]: inactive
- Potency [8]: inactive
- Potency [9]: inactive
- activity change, negative = inhibition [10]: -4.48%

SMILES: CCCCS(=N)(=O)CCC(N)C(=O)O (stereo not given)
- Potency [3]: inactive
- outcome [4]: inactive
- Potency [5]: inactive
- Potency [6]: inactive
- Potency [7]: inactive
- Potency [8]: inactive
- Potency [9]: inactive
- Potency [10]: inactive

SMILES: O=C(O)c1ccccc1C(=O)Nc1ccc(-c2ccccc2)cc1
- parasite growth, % of DMSO control [12]: 93.6%
- Potency [5]: inactive
- Potency [6]: inactive
- Potency [7]: inactive
- Potency [8]: inactive
- Potency [9]: inactive
- Potency [10]: inactive

SMILES: C=C(C)[C@@H]1CC[C@]2(C(=O)O)CC[C@]3(C)[C@H](CC[C@@H]4[C@@]5(C)CC[C@H](O)C(C)(C)[C@@H]5CC[C@]43C)[C@@H]12
- parasite growth, % of DMSO control [12]: 60.5%
- Potency [5]: inactive
- Potency [6]: inactive
- Potency [7]: inactive
- Potency [8]: inactive
- Potency [9]: inactive
- Potency [10]: inactive
- Potency [13]: inactive

SMILES: C=C1c2cccc(O)c2C(O)=C2C(=O)[C@@]3(O)C(O)=C(C(N)=O)C(=O)[C@@H](N(C)C)[C@@H]3[C@@H](O)[C@H]12
- Potency [5]: inactive
- Potency [6]: inactive
- Potency [7]: inactive
- Potency [8]: inactive
- Potency [9]: inactive
- activity change, negative = inhibition [10]: -17.4%

SMILES: CN1CC(=O)NC1=NC(=O)Nc1cccc(Cl)c1
- Potency [5]: inactive
- Potency [6]: inactive
- Potency [7]: inactive
- Potency [8]: inactive
- Potency [9]: inactive
- activity change, negative = inhibition [10]: -1.73%

SMILES: CCCNC(=O)Nc1ccc(Oc2ncnc3cc(OC)c(OC)cc23)cc1Cl
- parasite growth, % of DMSO control [12]: 38.8%
- parasite growth remaining, % of DMSO control (lower = more inhibition) [11]: 61.5%
- Potency [5]: inactive
- Potency [6]: inactive
- Potency [7]: inactive
- Potency [8]: inactive
- activity change, negative = inhibition [10]: -16.7%

SMILES: Oc1ccc(-c2nc(-c3ccc(F)cc3)c(-c3ccncc3)[nH]2)cc1
- outcome [1]: inactive
- outcome [2]: inactive
- outcome [4]: inactive
- Potency [5]: inactive
- Potency [6]: inactive
- Potency [7]: inactive
- Potency [8]: inactive

SMILES: CCCCCC(=O)CC
- Potency [5]: inactive
- Potency [6]: inactive
- Potency [7]: inactive
- Potency [8]: inactive
- Potency [13]: inactive

SMILES: CN1CCN(Cc2ccc(NC(=O)Nc3ccc(Oc4cc(NC(=O)C5CC5)ncn4)cc3)cc2C(F)(F)F)CC1
- Potency [5]: 2430 nM (active)
- Potency [6]: 1530 nM (active)
- Potency [7]: 968 nM (active)
- Potency [8]: 1720 nM (active)
- Potency [10]: 1000 nM (active)

SMILES: Cc1ccccc1C(=O)c1ccc(Nc2ccc(Br)cc2N)cc1Cl
- Potency [5]: inactive
- Potency [6]: inactive
- Potency [7]: inactive
- Potency [8]: inactive

SMILES: O=c1cc(-c2ccc(O)c(O)c2)oc2cc(O)cc(O)c12
- parasite growth remaining, % of DMSO control (lower = more inhibition) [11]: 89.2%
- Potency [5]: inactive
- Potency [6]: inactive
- Potency [7]: inactive
- Potency [8]: inactive
- Potency [13]: inactive
